High-throughput results: PubChem, Broad Institute
Pf Dd2 growth = P. falciparum Dd2 growth inhibitors, primary screen, SYBR Green fluorescence, single dose replicates; 72 h; stronger effect = lower value; activity change, % at 10 µM; AID 1159554, 2015; actives 2.3% (n = 94,000); in the data active means activity change below about -80%; inconclusive means no clear call, values can overlap the other calls
C diff HTS = C. difficile growth inhibitors, primary screen, HTS | Clostridium difficile clinical isolate growth, OD600, 24 h; stronger effect = lower value | growth activity, negative = inhibition, % at 16 µg/mL (by protocol) | actives 0.25% (n = 86,000);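 active means mean growth activity at or below -80% and every replicate also at or below -80%; inconclusive means mean at or below -80% but some replicate above -80%; inactive means mean growth activity above -80%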
T cruzi growth-1 = T. cruzi intracellular proliferation inhibitors, primary screen, cell-based, beta-gal Tulahuen parasites, NIH3T3 host, luminescence; T. cruzi beta-gal in NIH3T3, GalScreen luminescence, 90 h; inhibition, % at 8.34 µM; AID 624255, 2012; actives 5.9% (n = 77,000);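 active means mean inhibition above about 93%, with at least 55% of replicates each passing it, limit read from the data, passing the limit was not always enough; inconclusive means only one of those two conditions holds; inactive means neither condition holds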
T cruzi growth-2 = T. cruzi intracellular proliferation inhibitors, confirmation, cell-based, NIH3T3 host, beta-gal parasite, luminescence, cherry-pick; shares compounds with T cruzi growth-1; T. cruzi beta-gal in NIH3T3, GalScreen luminescence, 90 h; inhibition, % at 8.35 µM; actives 72% (n = 5,600);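 active means mean replicate inhibition above about 95% and at least 55% of replicates individually reaching it, limit read from the data; inconclusive means only one of the two criteria is met; inactive means neither criterion is met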
T cruzi growth-3 = inhibitors of intracellular T. cruzi replication, confirmation, NIH3T3 host cells, beta-gal parasites, cherry-pick, set 2; shares compounds with T cruzi growth-1; T. cruzi beta-gal in NIH3T3, GalScreen luminescence, 90 h; inhibition, % at 2.09 µM; actives 21% (n = 5,600); AID 651740, 2012;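 active means mean inhibition above about 95%, with at least 55% of replicates also reaching it, limit read from the data; inconclusive means meets just one of the two conditions; inactive means meets neither condition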
NIH3T3 tox = cytotoxicity in mouse NIH/3T3 fibroblasts, confirmation, cytotoxicity control for T. cruzi proliferation inhibitor project, cell-based, cherry-pick, single point; shares compounds with T cruzi growth-1; cytotoxicity (signal decrease), % at 8.35 µM; AID 651742, 2012; actives 14% (n = 5,600); NIH/3T3 viability, CellTiter-Glo ATP luminescence, 90 h;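 active means mean signal decrease across replicates above about 35% based on untreated-well scatter, with enough replicates individually passing, limit read from the data; inconclusive means no rule stated though some were filed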
NIH3T3 tox 2 = NIH/3T3 fibroblast cytotoxicity, confirmation, cytotoxicity control, cell-based, cherry-pick, single point, set 2; AID 651744, 2012; actives 56% (n = 5,600); shares compounds with T cruzi growth-1; inhibition, % at 24.9 µM; NIH/3T3 viability, CellTiter-Glo ATP luminescence, 90 h;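 active means mean loss of cell viability signal at or above a set limit, and enough replicates individually reaching it; inconclusive means meets only the mean limit or only the replicate share; inactive means meets neither condition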
Of the large screens only hits and unclear results are named; the others gave an inactive call (follow-up assays come after a bar, where shown). An excerpt weighted towards active compounds, which were near 6.8% of everything screened.

C[C@@H]1CCCCO[C@@H](CN(C)CC2CC2)[C@H](C)CN([C@@H](C)CO)C(=O)c2cc(NC(=O)Nc3cccc4ccccc34)ccc2O1	none
CNC[C@H]1Oc2cc(C#CCC3CCCC3)ccc2S(=O)(=O)N([C@@H](C)CO)C[C@@H]1C	T cruzi growth-1 inconclusive | T cruzi growth-2 inactive | T cruzi growth-3 inactive | NIH3T3 tox inactive | NIH3T3 tox 2 inactive
O=C(N[C@@H]1CC[C@H](CCn2cc(Cc3ccccc3)nn2)O[C@@H]1CO)c1cnccn1	none
C[C@@H]1CN([C@H](C)CO)C(=O)c2cc(NS(=O)(=O)c3ccc(F)cc3)ccc2O[C@@H](C)CCCCO[C@@H]1CN(C)S(=O)(=O)c1ccc(Cl)cc1	none
C[C@@H]1CCCCO[C@@H](CN(C)Cc2ccncc2)[C@H](C)CN([C@H](C)CO)C(=O)c2cc(NC(=O)c3ccncc3)ccc2O1	none
C[C@@H]1CCCCO[C@@H](CN(C)S(=O)(=O)c2ccc(F)cc2)[C@@H](C)CN([C@@H](C)CO)C(=O)c2cc(NS(=O)(=O)c3ccc(Cl)cc3)ccc2O1	T cruzi growth-1 103 | T cruzi growth-2 103 | T cruzi growth-3 inactive | NIH3T3 tox inactive | NIH3T3 tox 2 53
CC(C)NC(=O)N(C)C[C@H]1Oc2ccc(N(C)C)cc2CC(=O)N([C@@H](C)CO)C[C@H]1C	none
O=C(c1cccc(F)c1)N1CCCCN2[C@H](CO)[C@@H](c3ccc(-c4cncnc4)cc3)[C@@H]2C1	none
CC(C)CC#Cc1ccc2c(c1)O[C@H](CN(C)C(=O)C1CC1)[C@H](C)CN([C@@H](C)CO)S2(=O)=O	none (no result: C diff HTS)
C[C@@H]1CN([C@H](C)CO)C(=O)c2cc(NS(=O)(=O)c3ccc(F)cc3)ccc2O[C@H]1CN(C)S(=O)(=O)c1ccc(Cl)cc1	none
COc1cccc(-c2ccc([C@@H]3[C@H](C#N)N(C(=O)Cc4ccccc4)[C@H]3CO)cc2)c1	T cruzi growth-1 inconclusive | T cruzi growth-2 110.9 | T cruzi growth-3 inactive | NIH3T3 tox inactive | NIH3T3 tox 2 33.0
CC(C)(O)C#Cc1ccc([C@@H]2[C@@H](CO)N3CCCCN(C(=O)c4cccc(F)c4)C[C@H]23)cc1	T cruzi growth-1 120 | T cruzi growth-2 inactive | T cruzi growth-3 inactive | NIH3T3 tox inactive | NIH3T3 tox 2 inactive
O=C(Cc1ccccn1)NCC[C@@H]1CC[C@H](NC(=O)CN2CCOCC2)[C@H](CO)O1	none (no result: T cruzi growth-1)
CCCNC(=O)C[C@H]1C[C@@H]2c3cc(NC(=O)CN(C)C)ccc3O[C@@H]2[C@H](CO)O1	none
COCC#Cc1ccc2c(c1)O[C@H](CN(C)S(=O)(=O)c1cccc(F)c1)[C@@H](C)CN([C@H](C)CO)S2(=O)=O	T cruzi growth-1 inconclusive | T cruzi growth-2 inactive | T cruzi growth-3 inactive | NIH3T3 tox inactive | NIH3T3 tox 2 69
O=C(Nc1ccccc1F)N1C[C@H]2[C@@H](c3ccccc31)[C@@H](CO)N2C(=O)C1CC1	none
COc1ccccc1-c1ccc([C@H]2[C@H](CO)N3CCCCN(C(=O)c4cccnc4)C[C@@H]23)cc1	T cruzi growth-1 97 | T cruzi growth-2 inconclusive | T cruzi growth-3 inactive | NIH3T3 tox inconclusive | NIH3T3 tox 2 39
C[C@@H]1CCCCO[C@@H](CN(C)CC2CC2)[C@H](C)CN([C@@H](C)CO)C(=O)c2cc(NS(=O)(=O)c3ccc(F)cc3)ccc2O1	none
C[C@H](CO)N1C[C@H](C)[C@H](CN(C)Cc2ccncc2)Oc2c(NS(=O)(=O)c3cn(C)cn3)cccc2C1=O	none (no result: T cruzi growth-1)
C[C@@H]1CCCCO[C@@H](CN(C)Cc2ccc3c(c2)OCO3)[C@@H](C)CN([C@@H](C)CO)C(=O)c2cc(NC(=O)c3ccncc3)ccc2O1	none
C[C@@H]1CCCCO[C@@H](CN(C)CC2CCCCC2)[C@H](C)CN([C@@H](C)CO)C(=O)c2cc(NC(=O)Nc3ccc(F)cc3)ccc2O1	T cruzi growth-1 113.7 | T cruzi growth-2 99.0 | T cruzi growth-3 inactive | NIH3T3 tox inactive | NIH3T3 tox 2 106.2
COc1ccc(CN(C)C[C@@H]2OCCCC[C@@H](C)Oc3ccc(NC(=O)Nc4ccc5c(c4)OCO5)cc3C(=O)N([C@@H](C)CO)C[C@@H]2C)cc1	T cruzi growth-1 inconclusive (no result: C diff HTS) | T cruzi growth-2 108 | T cruzi growth-3 98 | NIH3T3 tox inactive | NIH3T3 tox 2 53
C[C@@H]1CN([C@H](C)CO)S(=O)(=O)c2ccc(-c3ccccc3)cc2O[C@@H]1CN(C)Cc1cccc(F)c1	T cruzi growth-1 123.5 | T cruzi growth-2 112.4 | T cruzi growth-3 inactive | NIH3T3 tox inactive | NIH3T3 tox 2 104.2
O=C(Nc1cc(F)ccc1F)N1CCCCN2[C@H](CO)[C@@H](c3ccc(-c4cncnc4)cc3)[C@@H]2C1	T cruzi growth-1 112 | T cruzi growth-2 inactive | T cruzi growth-3 inactive | NIH3T3 tox inactive | NIH3T3 tox 2 inactive
CO[C@H]1CN(C)C(=O)c2cc(NC(=O)C3CC3)ccc2OC[C@@H](C)N(C(=O)c2cnccn2)C[C@@H]1C	none (no result: C diff HTS)
CCC(=O)N(CC)C[C@@H]1[C@@H](c2ccc(-c3ccccc3)cc2)[C@@H](CO)N1C(C)=O	none (no result: T cruzi growth-1)
O=C(C[C@@H]1CC[C@H](NC(=O)c2ccc(F)cc2)[C@H](CO)O1)NCCc1ccccc1	none (no result: C diff HTS)
C[C@@H]1CCCCO[C@@H](CN(C)C(=O)Nc2ccc(C(F)(F)F)cc2)[C@@H](C)CN([C@H](C)CO)C(=O)c2cc(NC(=O)Nc3ccc(C(F)(F)F)cc3)ccc2O1	T cruzi growth-1 115.6 | T cruzi growth-2 107.7 | T cruzi growth-3 inactive | NIH3T3 tox inactive | NIH3T3 tox 2 inconclusive
COC(=O)[C@]1(Cc2ccccc2N=[N+]=[N-])N=C(c2ccc(OCCCO)cc2)O[C@@H]1c1ccccc1	none (no result: Pf Dd2 growth, T cruzi growth-1)
C[C@@H]1CN([C@@H](C)CO)C(=O)c2cc(NC(=O)NC3CCCCC3)ccc2O[C@@H](C)CCCCO[C@@H]1CN(C)CC1CCCCC1	none (no result: C diff HTS)
